The panel holds about 83,000 compounds, 20% with a hit somewhere; the sample as a whole holds those more often.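 A percent growth of 40 corresponds to 60% growth inhibition; 0 means no net growth; -100 means all cells died. Active threshold: below 10.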 A number with no mark means an inactive call. The source made the active and inactive calls.
How the values were obtained:
Experiment in all cases: NCI-60 one-dose screen, 48 h (100 = growth as untreated, 0 = no growth, -100 = all killed)
NCI-H460 lung = settings: 10 µM unless noted
786-0 renal = settings: 10 µM unless noted
DU-145 prostate = settings: 10 µM unless noted
SF-268 CNS = settings: 10 µM unless noted
SF-539 CNS = settings: 10 µM unless noted
M14 melanoma = settings: 10 µM unless noted
HCT-15 colon = settings: 10 µM
SNB-75 CNS = settings: 10 µM unless noted
PC-3 prostate = settings: 10 µM unless noted
UACC-62 melanoma = settings: 10 µM unless noted
TK-10 renal = settings: 10 µM unless noted
ACHN renal = settings: 10 µM unless noted
CAKI-1 renal = settings: 10 µM unless noted
HL-60(TB) leukemia = settings: 10 µM unless noted
MOLT-4 leukemia = settings: 10 µM
OVCAR-3 ovarian = settings: 10 µM unless noted
NCI/ADR-RES ovarian = settings: 10 µM unless noted
SW-620 colon = settings: 10 µM unless noted
KM12 colon = settings: 10 µM unless noted
MCF7 breast = settings: 10 µM unless noted

Structure (SMILES) | growth (NCI-H460 lung) | growth (786-0 renal) | growth (DU-145 prostate) | growth (SF-268 CNS) | growth (SF-539 CNS) | growth (M14 melanoma) | growth (HCT-15 colon) | growth (SNB-75 CNS) | growth (PC-3 prostate) | growth (UACC-62 melanoma) | growth (TK-10 renal) | growth (ACHN renal) | growth (CAKI-1 renal) | growth (HL-60(TB) leukemia) | growth (MOLT-4 leukemia) | growth (OVCAR-3 ovarian) | growth (NCI/ADR-RES ovarian) | growth (SW-620 colon) | growth (KM12 colon) | growth (MCF7 breast)
CCC[CH2][Sn]([CH2]CCC)([CH2]CCC)[O]C(=O)c1ccc(Cl)cc1Cl | -78% (active) | -91.7% (active) | -98% (active) | -95.5% (active) | -91.7% (active) | -85.8% (active) | -82.9% (active) | -93.2% (active) | -76.8% (active) | -95.4% (active) | -90.5% (active) | -100% (active) | -92.6% (active) | -32.7% (active) | -16.6% (active) | -98.3% (active) | -68.6% (active) | -71.7% (active) | -92.4% (active) | 
CC(C)OC(=S)[S-].[Au+].c1ccc([PH+](c2ccccc2)c2ccccc2)cc1 | 79.5% | 2.78% (active) | 50% | 18.2% | 7.83% (active) | 11.5% | -14.2% (active) | 18.5% | 42.9% | 0.794% (active) | -3.22% (active) | 0.723% (active) | 16.7% | 1.15% (active) | 10.9% | -43% (active) | 67.6% | -59.2% (active) | 69.4% | 2.73% (active)
COc1ccc(CN2CCN(Cc3ccccc3)CC2)c(O)c1 | 97% | 95% | 97.4% | 100% | 117% | 89.5% | 99.2% | 89.8% | 86.2% | 96.2% | 100% | 87.5% | 92.4% | 91.9% | 83.7% | 81.1% | 83.4% | 98.5% | 100% | 99.7%
CC[C@@]1(C2O[C@@H](C3O[C@@](O)(CC)[C@H](C)C[C@@H]3C)C[C@@H]2C)CC[C@H]([C@]2(C)CCC3(C[C@H](O)[C@@H](C)[C@@H]([C@H](C)[C@@H](OC)[C@H](C)C(=O)O)O3)O2)O1 (stereo partly specified) |  |  | 44.9% | 22.4% | 12.6% |  | 11.5% | 16% |  |  | 49.1% | 32% | 24.5% |  | 30.8% | 11% | 31.1% | 11.3% | 20.6% | 
C/C(=N/OC(=O)N(C)C)c1ccc(Cl)cc1Cl | 104% | 100% | 109% | 103% | 95.9% | 106% | 105% | 79.2% | 118% | 98.7% | 88.5% | 98.7% | 96.6% | 93.7% | 90% | 99.5% | 96.7% | 106% | 108% | 95%
Cc1nnc([S-])s1.[Au+].c1ccc([PH+](c2ccccc2)c2ccccc2)cc1 | 57.3% | -29.7% (active) | 18.6% | 7.17% (active) | -22.9% (active) | -2.48% (active) | -76% (active) | -76.3% (active) | 15.4% | -31% (active) | -61.5% (active) | -89.4% (active) | -26.8% (active) | -15.2% (active) | -9.08% (active) | -96.3% (active) | 63.4% | -70.6% (active) | 49.1% | -64.1% (active)
n1nc(-c2nonc2-c2nn[nH]n2)n[nH]1 | 109% | 99% | 103% | 122% | 115% | 115% | 106% | 106% | 102% | 107% | 110% | 115% | 98.8% | 105% | 110% | 150% | 104% | 107% | 118% | 101%
O=C(O)C1(Br)CC12c1ccccc1-c1ccccc12 (stereo unspecified) | 111% | 101% | 111% | 100% | 103% | 102% | 101% | 104% | 100% | 103% | 88% | 99% |  | 94% | 86% | 103% | 104% | 111% | 99.7% | 93.4%

Reference: PubChem BioAssay (NCI)
